# Compound activity from PubChem BioAssay.
# The list is not random: actives were taken first. Their share in the collection is about 19%.
# HT1080 IDH1KD tx: HT-1080 IDH1 knockdown cell toxicity (counter line); AID 686971; actives 2% (n = 360,000); HT-1080 IDH1 knockdown viability, ATP luminescence, 48 h; Potency, µM (titrated, usually from 46.1 µM), for inactives: top-dose activity, negative = toxicity, usual class: cytotoxic;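 also: potency is read from the fitted curve at half-maximal effect; 0% = DMSO wells and -100% = cell-free medium wells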
#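 In this qHTS, HT-1080 cells depleted of IDH1 are exposed for 48 h at 37 °C to compound titrations. Toxicity is scored from CellTiter-Glo luminescence, with DMSO as full viability and medium alone as none.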
# DT40 TDP1 CPT: growth inhibition of DT40 Tdp1-/-;hTDP1 cells with camptothecin (screen for TDP1 inhibitors) | chicken DT40 Tdp1-/-;hTDP1 cells + 20 nM CPT, ATP luminescence, 48 h | Potency, µM (highest dose often 46.2 µM), for the others: at the top dose activity change, negative = growth inhibition, usual class: inhibitors | actives 12% (n = 420,000) | AID 686979; also: potency is read from the fitted curve at half-maximal effect; nearly all actives have a fitted effect of over 55% in size
#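 Chicken DT40 Tdp1-/- cells stably complemented with human TDP1 were seeded at 400 cells/well in medium containing 20 nM camptothecin, exposed to pin-transferred compounds, and grown at 37 °C for at least 48 hr. Viability was read as ATP luminescence.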
# HT1080NT lethal: kills 2HG-producing HT-1080-NT fibrosarcoma cells; actives 1.6% (n = 360,000); AID 686970; Potency, µM (highest dose often 46.1 µM), for the others: top-dose activity, negative = less viability, actives largely listed as cytotoxic; HT-1080-NT fibrosarcoma viability, CellTiter-Glo ATP luminescence, 48 h;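 also: NT is the 2HG producing partner of a matched IDH1 knockdown line; potency is read from the fitted curve at half-maximal effect; 0% = DMSO-treated cells and -100% = media-only wells without cells; nearly all actives have a fitted effect of over 55% in size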
#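 Read-out is CellTiter-Glo luminescence after 10 minutes at room temperature, following 48 hours' compound treatment of HT-1080-NT cells (750 cells/well, RPMI, 5% FBS, 37 degrees C).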
# TDP1 cell noCPT: qHTS for Inhibitors of human tyrosyl-DNA phosphodiesterase 1 (TDP1): qHTS in cells in absence of CPT | DT40 Tdp1-/- hTDP1 cells, no CPT, ATP luminescence, 48 h | Potency, µM (highest dose often 46.2 µM), for inactives: top-dose activity change, negative = growth inhibition, actives largely listed as inhibitors | actives 15% (n = 420,000) | AID 686978, 2013; also: potency is read from the fitted curve at half-maximal effect; nearly all actives have a fitted effect of over 55% in size
#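 A cellular qHTS used chicken DT40 cells lacking endogenous Tdp1 but carrying stably transfected human TDP1. Compounds were applied without camptothecin, and cell growth kinetics were judged by ATP-dependent luminescence after ≥48 hr.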
# IL1B secr inh: inhibitors of inflammasome signaling (IL-1 beta secretion); AID 743279; THP-1 LPS/ATP IL-1B secretion, AlphaLISA, 16 h; hits give low values; actives 4.7% (n = 360,000); activity change, % at 57.5 µM; in the data active = activity change below about -50%; inconclusive = mostly about -30% to -49%
#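 Secreted IL-1B measured by AlphaLISA bead assay after 16 h compound exposure of THP-1 cells; compounds (final up to 57.5 uM) added 1 h before LPS (250 ng/mL) and ATP (1.25 mM) stimulation; lower signal means less secretion.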
# * = called active by the depositor; ? = inconclusive; nt = no result given; ! = a repeat was not active; [ ] = remark or other dose. Unless noted, calls follow the shape of the dose curve; as a rule, active = well fitted curve in the direction sought with a large enough effect; inconclusive = small, poorly fitted or top-dose-only effect, or another doubt; inactive = no such curve, though single readings can be large; an effect the other way counts as inactive or inconclusive. Unless noted, % is scaled to controls: 0 for no effect and ±100 for the full control effect.
SMILES,HT1080 IDH1KD tx,DT40 TDP1 CPT,HT1080NT lethal,TDP1 cell noCPT,IL1B secr inh
COc1ccc(-c2ccc(C#N)c(SCC(=O)Nc3sc4c(c3C#N)CCC4)n2)cc1OC,6%,23µM*,2%,15µM*,-5
COc1cccc(-c2cnc3c(NC=O)cc(-c4ccccc4)cn23)c1,2.6µM*,5.2µM*,5.8µM*,5.2µM*,89
Cc1onc(-c2c(F)cccc2Cl)c1C(=O)OCC(=O)N(C)c1ccccc1,-1%,1.3µM*,-3%,0.92µM*,31
COc1ccc(C)cc1S(=O)(=O)N(C)CC(=O)Nc1ccc2c(c1)OCO2,-22%,4%,-18%,-21%,-6
O=C1Nc2ccccc2CCC1Sc1nnc(-c2ccc(Cl)cc2)s1 (configuration not stated),4%,?,?,29µM*,-5
COc1ccc(CNC(=O)C2CCCN(S(=O)(=O)c3ccc(F)cc3)C2)cc1 (configuration not stated),4%,?,4%,?,7
O=c1c2ccccc2ncn1Cc1ccccc1,3%,18%,-4%,9%,12
COc1ccc2c(c1)CCC1(C)CC(=O)C=C21 (configuration not stated),-5%,3%,-2%,-24%,-24
CCCO/N=C1/C(=O)N(c2ccccc2)c2ccccc21,-5%,13µM*,-4%,23µM*,?
CCCN1C/C(=C/c2ccc3c(c2)OCO3)C(=O)/C(=C/c2ccc3c(c2)OCO3)C1,?,15µM*,?,13µM*,1
COc1ccc2c(c1)C(=O)N(Cc1ccccc1)C(=O)C2(C)C,-9%,-2%,-5%,-30%,-15
CCOCCCn1c(=S)[nH]c2cc(C(=O)NCc3ccc(F)cc3)ccc2c1=O,4%,-9%,-1%,18%,5
CCN(C(=O)CSc1nnc(C)n1-c1ccc(C)cc1)c1c(N)n(Cc2ccccc2)c(=O)[nH]c1=O,9%,-4%,5%,5%,16
CCc1ccc(CN(C)C(C)C(=O)NCc2ccccc2)cc1 (configuration not stated),-3%,?,-3%,7.3µM*,-1
COC(=O)c1sc2nc(C)cc(C)c2c1N,0%,-24%,3%,-7%,-24
COC(=O)[C@]12CCCCC=C1N(Cc1ccc3c(c1)OCO3)C(=O)[C@H](CC(=O)NCCc1ccccc1OC)C2,12µM*,23µM*,?,18µM*,nt
CCCOc1ccc(C2C(C(=O)c3ccc(C)o3)=C(O)C(=O)N2Cc2ccco2)cc1OCC (configuration not stated),1%,?,14%,23µM*,-5
Cc1cccc(NC(=O)c2c(F)c(F)c(F)c(F)c2F)c1,-1%,-6%,-1%,18%,-5
CNc1nc(-c2ccccn2)nnc1-c1ccccc1,?,?,?,22µM*,50
O=C1CC2(CCN(S(=O)(=O)c3ccccc3F)CC2)Oc2ccccc21,12%,-10%,12%,?,-25
CCN(c1ccccc1)S(=O)(=O)c1ccc(OC)c(NC(=O)Cc2ccc(F)cc2)c1,-11%,?,-3%,18µM*,?
O=C(CN1C(=O)NC2(CCCC2)C1=O)N1CCN(c2ccccc2O)CC1,16%,-2%,14%,-16%,-3
Cc1cccc(-c2nc(SCC(=O)Nc3ccc4c(c3)OCO4)c(-c3ccccc3)[nH]2)c1,nt,21µM*,nt,?,nt
COC(=O)/C(=C\Nc1ccc(Cl)cc1Cl)NC(=O)c1ccccc1,0%,-28%,-6%,?,-13
Oc1c(N=Nc2ccccn2)ccc2ccccc12,2.3µM*,1.5µM*,?,1.6µM*,-54*
SMILES,HT1080 IDH1KD tx,DT40 TDP1 CPT,HT1080NT lethal,TDP1 cell noCPT,IL1B secr inh
Cc1ccc(-n2cc(CNC(C)c3cnn(C)c3)c(-c3ccc(F)cc3)n2)cc1 (configuration not stated),-25%,18µM*,-2%,21µM*,-1
CCN(CC)C(=O)CSc1nnc2nnc3cc(OC)ccc3n12,?,-3%,13µM*,-4%,12
CCC(C)(C)NC(=O)c1ccc2c(c1)N(CC(=O)NC1CCCC1)C(=O)C(C)(C)O2,8%,5%,12%,-3%,-10
COc1ccc(Cn2nnnc2C(CC(C)C)N2CCN(c3ccccc3)CC2)cc1 (configuration not stated),3%[9.24 µM],18µM*,-5%,15µM*,-3
Cn1c(SCC(=O)Nc2nc3ccccc3s2)ncc(C(=O)Nc2ccc(Cl)cc2)c1=O,nt,-8%,nt,0%,nt
O=C(CSc1nc2ccccc2s1)Nc1ccc(N2CCOCC2)c(Cl)c1,-4%,16µM*,3%,21µM*,-4
CN(CC(=O)Nc1ccc(Cl)c(Cl)c1)C(=O)CNC(=O)Cc1ccccc1,10%,21µM*,-6%,13µM*,?
COc1ccc(-c2csc(C(C)(NC(C)=O)c3ccc(OC)cc3)n2)cc1 (configuration not stated),15%,16µM*,17%,?,3
COC(=O)CSc1ncnc2scc(-c3ccccc3)c12,-7%,-29%,-23%,-14%,2
CCCC(C)NNC(=O)c1cc2ccccc2[nH]1 (configuration not stated),-5%,0%,-1%[9.24 µM],-13%,-9
COc1cc(C2C(C#N)=C(N)OC3=C2C(=O)CC(C)(C)C3)cc2c1OCO2 (configuration not stated),-13%,-3%,-9%,-12%,-17
CCN(CC)C(=O)[C@H]1C[C@H](CC(=O)NCCCn2ccnc2)C(=O)N2CCc3c([nH]c4ccc(Cl)cc34)[C@]12C,-2%,?,-2%,?,-2
O=c1[nH]c2cc3c(cc2cc1C(c1nnnn1C1CCCC1)N1CCCc2ccccc21)OCCO3 (configuration not stated),1%,-1%,-1%,-13%,1
Cc1ccc2c(c1)CCCN2CC(=O)Nc1cccc(S(=O)(=O)N2CCCC2)c1,2%,?,0%[9.24 µM],?,0
Cc1ccc(-c2csc3nc(C)n(-n4c(C)ccc4C)c(=O)c23)o1,0%,21µM*,3%,21µM*,1
COc1ccccc1NC(=O)CSc1nnc(NC(=O)C2CCC2)s1,-10%,-26%,-2%,?,14
Cc1ccc(-c2nn3c(C)nnc3s2)cc1NC(=O)c1ccc(-c2cccc(Cl)c2)o1,?,23µM*,?,18µM*,104
CCOc1cc(C(=S)N2CCCCC2)ccc1OS(=O)(=O)c1ccc(Br)cc1,-1%,21µM*,-21%,18µM*,-15
Cc1ccc(-c2nnc(Nc3cccc(Cl)c3)c3ccccc23)cc1S(=O)(=O)N1CCCCC1,nt,?,nt,-22%,nt
Clc1ccc(-c2nc(NCCN3CCOCC3)c3ccccc3n2)cc1,?,?,?,?,-61*
